Results as given in ChEMBL document CHEMBL3988442, “University of Dundee, Small-Polar-MMV Screening Library” (2021).
About 13,000 (27%) of roughly 48,000 compounds showed an effect of 50% or more. The list shows a part of the results.

The molecules below were run on Wolbachia pipientis (assay: Anti-Wolbachia Cell-Based Screen). Conditions: 5 µM.
Assay type: functional
Parameters: scale not given: in the data most compounds retested in dose-response had high values

SMILES	Percent Effect
CCc1nc(C(=O)N2CCCC2)nn1-c1ccccc1Cl	13.32%
NC(=O)CCN(C(=O)c1cccc2c1OCO2)c1ccccc1	16.64%
Cc1cc(C(F)(F)F)nc(C2CCCN2S(C)(=O)=O)n1 (centres undefined)	108.4%
Cc1cccc(CN2CCC(c3nnc(-c4scnc4C)o3)CC2)c1	109.5%
CC(C)c1cc(NC(=O)c2ccncc2)[nH]n1	102.9%
N#CCCN1CCC(=Cc2ccccc2)CC1	4.186%
CS(=O)(=O)N1Cc2nccn2CC(CN2CCCC2)C1 (centres undefined)	-0.3251%
COc1cc(N2CCC3(CC2)CNC(=O)CO3)ncn1	115.6%
CC(CNC(=O)c1cccnc1Oc1cccnc1)N(C)C (centres undefined)	-15.37%
CC(C)=CCC1(CO)CCCN(S(=O)(=O)N2CCCC2)C1 (centres undefined)	-19.27%
CCOC(=O)c1sc(NC(=O)CN(C)S(C)(=O)=O)c(C#N)c1C	0.9217%
CCN1CCN(C(=O)CCc2c(C)noc2Cl)CC1	3.416%
COCC(NC(=O)NCc1sccc1C)c1ccco1 (centres undefined)	-5.912%
CN(C)c1ccc(C(=O)N(Cc2ccncc2)CC2CCCO2)nn1 (centres undefined)	-20.14%
CCn1cc(S(=O)(=O)NC2CCCN(CC3CCCCC3)C2)cn1 (centres undefined)	19.95%
C[C@@H]1CN(c2ccc(Cl)cn2)CC[C@@]1(O)C1CCOCC1	111.4%
CCCN(Cc1nccn1C)C(=O)c1cc(C)nc(C)n1	-2.808%
CN(Cc1ccccc1)c1ncccc1CNC1CCC1	-23.22%
Cc1cccc(C(=O)N2CCc3c(CN(C)C)nn(C)c3C2)n1	94.16%
NC(=O)c1cnn2c(C3CCN(CCO)CC3)ccnc12	128.9%
CCC(Nc1nc(CCN)nc2ccccc12)c1cccs1 (centres undefined)	21.59%
Cc1cnn(CC(C)NCC(=O)Nc2ccc(Cl)cn2)c1 (centres undefined)	-4.944%

SMILES	Percent Effect
CCC(C)(CC(=O)O)NC(=O)Cc1ccccc1Br (centres undefined)	0.3012%
COc1ccccc1-n1c(CC(C)C)nnc1SCC(=O)O	-51.76%
Cc1ccc(CN2Cc3nccn3CC(Cn3cccn3)C2)s1.O=C(O)C(F)(F)F (centres undefined)	93.7%
c1cnn(CC2CN(Cc3csc(C4CCCCC4)n3)CCO2)c1 (centres undefined)	111.5%
COCC(C)NCc1ccc2[nH]c(C)c(C)c2c1 (centres undefined)	5.235%
CC(C)N1CCN(CCn2cnc3c(F)cccc3c2=O)CC1	-1.52%
Cc1nc(C2CCCN2C(=O)COCCOc2ccccc2)no1 (centres undefined)	-5.15%
O=C(CN1CCCC1=O)NCc1cccnc1Oc1ccc(F)c(F)c1	-46.82%
CC(C)Cc1nc(OCC(N)=O)c(C#N)c2c1CCC2	34.66%
CCN(CC)CC1CN(Cc2ccc(C)s2)Cc2nccn2C1.O=C(O)C(F)(F)F.O=C(O)C(F)(F)F (centres undefined)	-7.962%
O=C(CC1CCCCC1)N1CCN(C(=O)NCc2ccccn2)CC1	-2.156%
Cn1c(CN2CCCCC2)cc(=O)c(O)c1CN1CCCCC1	95.65%
Cc1c[nH]c(CN(C)C(=O)c2cccc(CCC(C)(C)O)c2)n1	-0.9219%
COCc1cc(N2CCc3onc(-c4cccc(OC)c4)c3C2)ncn1	-6.434%
CC(=O)N(C)CC(=O)Nc1ccc(C)cc1OCc1ccccc1	2.382%
CCn1nc(C)c(CCNC(=O)c2cccc(NCC(=O)O)c2)c1C	-5.115%
CS(=O)(=O)c1ccc(NC(=O)CSc2ccc3c(c2)CCC3)cc1	1.625%
Cn1cnnc1SCC(=O)N1C[C@H]2CC[C@@H]1CN(Cc1cccnc1)C2	-4.246%
Cn1c(-c2ccccc2Cl)nc2cc(C(=O)NCC3(C)COC3)cnc21	7.504%
O=C(CN1CCCS(=O)(=O)CC1)NCc1ccccc1F	-8.655%
CO[C@H]1CN(C(=O)c2ccc3oc(C)cc3c2)C[C@@]12CCCO2	96.35%
O=C1N(C2CCOCC2)CCCC12CCN(c1ncccc1Cl)C2 (centres undefined)	119%

SMILES	Percent Effect
COc1cccc(CNc2cc(C)nc(-c3ccncc3)n2)c1O	-14.65%
Cc1cc(-c2cnc(N3CCOCC3)nc2-c2ccc(C)s2)on1	90.53%
CCn1c(CN(C)C(=O)c2ccc(OC)nc2)nc2ccccc21	-6.401%
CN(Cc1cnn(C)c1)C(=O)NCc1nnc2n1CCC2	-11.71%
CN(Cc1ccccn1)CC1CCCN1c1cccnn1 (centres undefined)	130%
COC(=O)NCC(=O)N(C)Cc1csc(C)n1	0.6719%
Cc1nc2cc(=O)[nH]n2c(C)c1CNC(=O)C(C)Cc1ccccc1 (centres undefined)	-3.98%
O=C1CCCN1Cc1ncn2c1CN(C(=O)Cc1ccccc1)CCC2	99.41%
O=C1C(Sc2nc(=O)ccn2C2CC2)CCN1c1ccccc1F (centres undefined)	-10.52%
CC(C)Nc1cc(N2CCN(Cc3ccccc3)C(CCO)C2)ncn1 (centres undefined)	10.47%
O=C(CO)N1CCc2onc(Cn3cccn3)c2C1	6.984%
Cc1ncsc1COC(=O)c1cccc2c1OCCO2	128%
CC(C)c1ccc(/C=C/CC(=O)NC2CCS(=O)(=O)CC2)cc1	-29.94%
COc1c(C2CCCN2C(=O)c2cccnc2N(C)C)c(C)nn1C (centres undefined)	107.7%
NCc1cccc(-c2cccnc2C(=O)NCCCN2CCOCC2)c1	156.6%
CC(C(=O)N1CCc2ccccc2C1)n1cc(Br)cn1 (centres undefined)	4.145%
Cc1nn(C)c(C)c1C1CCCN1C(=O)c1ccc(CN(C)C)cc1 (centres undefined)	0.5484%
O=C(O)C(F)(F)F.O=C(O)C(F)(F)F.O=C(O)[C@]12CCCN(Cc3ccsc3)C[C@H]1CN(c1ccccn1)C2	-13.21%
COCCNC(=O)C1CCCN1S(=O)(=O)c1sc(=O)[nH]c1C (centres undefined)	-10.99%
Cc1cccnc1NC(=O)C1CCCN(c2cccc(C(F)(F)F)n2)C1 (centres undefined)	9.755%
